Test results reported in PubChem BioAssay (NCI).
This is part of a sample that, as a whole, favours compounds with a hit. Of some 83,000 tested, about 20% had one in any assay.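 Compound tested at a single concentration for 48 hours in 96-well plates; a percent growth value below 10 was scored as active.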 Activity calls are given as the source filed them.

These compounds were tested on HL-60(TB) leukemia (assay: NCI-60 one-dose screen, 48 h (100 = growth as untreated, 0 = no growth, -100 = all killed)). Details: 10 µM unless noted.
For O=C(c1ccc(F)c(F)c1Nc1ccc(I)cc1F)N1CC(O)([C@@H]2CCCCN2)C1, the growth was -18.9% (active). COc1cc(Cc2cc(OC)c(O)c(OC)c2)cc(OC)c1O was tested, and the growth was 44% (inactive). With CC(C)N(CCNc1nc(C(Cl)(Cl)Cl)nc2cc(Cl)ccc12)C(C)C the growth was -0.349% (active). In the case of c1cc[c]([Bi]([c]2ccccc2)[c]2ccccc2)cc1, the growth is reported as 96.6% (inactive). With COc1ccc2c(c1)O/C(=C\c1cccc(OCC(=O)Nc3nc(C)c(C)s3)c1)C2=O the growth was -77.3% (active). For COc1ccc(C(=O)C[C@]2(O)C(=O)Nc3c(Cl)ccc(Cl)c32)cc1, the growth was -6.62% (active). For COc1ccc(NC(=O)c2ccc(-c3ccccc3)cc2)c(C(N)=O)c1, the growth was 61.7% (inactive). In the case of Nc1ccc(CC[C@H]2CCC/C=C/[C@@H]3C[C@H](O)C[C@H]3[C@H](O)/C=C/C(=O)O2)cc1, the growth is reported as -8.51% (active). Cc1cc2c(C(C)C)c(O)c(O)c(C=NCCCCC(=O)O)c2c(O)c1-c1c(C)cc2c(C(C)C)c(O)c(O)c(C=NCCCCC(=O)O)c2c1O was tested, and the growth was 42.6% (inactive). With NC(C(=O)O)c1ccc([N+](=O)[O-])cc1 (stereo not given) the growth was 95.8% (inactive). For CC[N+](CC)=c1ccc2nc3c(cc(N)c4ccccc43)oc-2c1, the growth was -55.6% (active). With NC(=S)N/N=C(\c1ccc(Cl)cc1)C1CC1 the growth was 75.7% (inactive). With ClC1=C2NC=NC2n2c(nnc2-c2ccc(Cl)cc2)N1 (stereo not given) the growth was 118% (inactive). For N#CC1=CC2CN(Cc3ccccc3)C1C1C(=O)N(c3ccccc3)C(=O)C21 (stereo not given), the growth was 76% (inactive). In the case of COC(=O)c1oc2c(C(C)=O)c(OCCCN(C)C)ccc2c1C, the growth is reported as 75.3% (inactive).
